High-throughput results from PubChem BioAssay.
SENP6 inh – inhibitors of human SENP6 protease; Q9GZR1; Recombinant SENP6 catalytic domain, aminoluciferin luminescence; inhibition, % at 10 µM; actives 1.8% (n = 330,000); AID 2599;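 active = inhibition above about 50% at the single tested dose, limit read from the data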;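 note: plate controls were DMSO wells with enzyme for no effect and DMSO wells lacking enzyme for full effect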
SENP7 inh – blocks the human protease SENP7 | Q9BQF6 | recombinant SENP7, Z-RLRGG-aminoluciferin luminescence, 40 min | inhibition, % at 5 µM | actives 1.5% (n = 330,000) | AID 434973;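 active = inhibition above about 50% at the single test dose, limit read from the data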;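 note: plate controls were DMSO with enzyme for no effect and no enzyme buffer wells for full effect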
Target sequence (Q9BQF6 706-1050 limits assumed): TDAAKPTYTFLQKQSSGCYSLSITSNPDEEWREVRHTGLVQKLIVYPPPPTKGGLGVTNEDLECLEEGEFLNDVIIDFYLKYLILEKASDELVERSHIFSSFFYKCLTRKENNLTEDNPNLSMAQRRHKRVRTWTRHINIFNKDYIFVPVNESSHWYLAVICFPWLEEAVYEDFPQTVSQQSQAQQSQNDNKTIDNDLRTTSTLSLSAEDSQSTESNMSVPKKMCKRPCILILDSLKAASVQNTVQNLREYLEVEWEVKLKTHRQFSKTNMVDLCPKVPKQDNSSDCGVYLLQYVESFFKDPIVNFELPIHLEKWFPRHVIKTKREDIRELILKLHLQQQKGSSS
SENP8 block-1 – inhibitors of human SENP8 protease; Q96LD8; recombinant SENP8, Nedd8 substrate fluorescence; inhibition, % at 20 µM; actives 0.64% (n = 360,000); in the data active = inhibition mostly above about 40%, no sharp cut-off; inactive = mostly below about 27%
HSP90 inh – HSP90 refolding inhibition in rabbit reticulocyte lysate. luciferase refolding luminescence, 3 h. inhibition, % at 5.6 µM. actives 0.91% (n = 290,000);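 active = inhibition above the screen-wide mean plus 3 SD, computed separately per campaign, cut at about 16% in these data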;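 note: 0% = DMSO wells and 100% = 60 µM geldanamycin wells; inhibitors lower the luminescence because luciferase stays unfolded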
SENP8 block-2 – inhibitors of human SENP8 protease; inhibition, % at 10 µM; purified SENP8, Z-RLRGG-aminoluciferin cleavage, luminescence; actives 1.2% (n = 330,000); in the data active = inhibition above about 50%
SENP8 confirm – human SENP8 inhibition, confirmed | shares compounds with SENP7 inh | Recombinant SENP8, Z-RLRGG-aminoluciferin luminescence, 60 min | inhibition, % at 12.5 µM | actives 40% (n = 6,200) | AID 488912;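 active = mean inhibition across replicates above about 50%, limit read from the data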
SENP6 confirm – human SENP6 inhibition, confirmed; shares compounds with SENP7 inh; recombinant SENP6, Z-RLRGG-aminoluciferin luminescence; inhibition, % at 12.5 µM; actives 58% (n = 6,200)
SENP7 conf – confirmation of human SENP7 protease inhibitors. actives 69% (n = 6,200). shares compounds with SENP7 inh. recombinant SENP7, Z-RLRGG-aminoluciferin luminescence, 40 min. AID 488917. inhibition, % at 12.5 µM
Casp3 SENP sel – inhibits human caspase-3 in SENP selectivity test. purified caspase-3, Z-DEVD-aminoluciferin luminescence, 60 min. inhibition, % at 12.5 µM. shares compounds with SENP7 inh. actives 60% (n = 6,200);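 active = mean inhibition above about 50%, limit read from the data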;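 note: plate controls were enzyme with DMSO for no effect and wells without caspase-3 for full effect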
Target sequence (P42574 28-227 limits assumed): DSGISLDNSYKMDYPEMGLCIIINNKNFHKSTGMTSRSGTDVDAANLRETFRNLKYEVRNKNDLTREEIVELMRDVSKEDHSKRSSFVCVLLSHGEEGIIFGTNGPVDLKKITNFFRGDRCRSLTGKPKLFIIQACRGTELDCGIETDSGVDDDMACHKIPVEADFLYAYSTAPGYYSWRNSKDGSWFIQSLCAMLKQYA
SENP luc ctr – counter-screen for SENP inhibitors: luminescence interference; Pre-incubated SENP8/Z-RLRGG-aminoluciferin, luciferase luminescence interference; shares compounds with SENP7 inh; inhibition, % at 12.5 µM; actives 39% (n = 6,200); AID 488919;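 active = mean inhibition above about 50% when retested at one dose, limit read from the data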;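 note: plate controls were DMSO wells with completed reaction for no effect and substrate without enzyme for full effect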
Active calls of the source: *; i = inactive; . = not tested or not shown. A selection: hits, their analogues and other compounds. The true share with any hit is near 2.7%.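 Rule for the calls, unless noted: active = mean inhibition above about 50% in the one-dose retest (limit read from the data); inactive = the rest.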

SMILES | SENP6 inh | SENP7 inh | SENP8 block-1 | HSP90 inh | SENP8 block-2 | SENP8 confirm | SENP6 confirm | SENP7 conf | Casp3 SENP sel | SENP luc ctr
CCOC(=O)Cc1csc(NC(=O)COc2ccc3ccccc3c2)n1 | -11 | -3 | 10 | 8 | -2 | . | . | . | . | .
Cc1ccc(C)c(SCC(=O)NC(=O)NCc2ccccc2)c1 | -12 | 0 | 14 | 0 | -2 | . | . | . | . | .
Cc1ccc(-c2noc(-c3cccs3)n2)cc1 | 95* | -5 | 10 | 4 | 95* | 14 | 97* | 103* | 90* | 70*
COc1ccc(C2c3ccc(O)cc3Oc3ncn4nc(-c5ccncc5)nc4c32)cc1OC (configuration not stated) | 67* | -2 | 8 | 0 | 8 | 12 | 8 | 5 | 2 | -3
CC(=O)Nc1ccc(NC(=O)CSc2nnc(NC(=O)c3ccc(Br)o3)s2)cc1 | 87* | 48 | -86 | 5 | 70* | 17 | 14 | 14 | 49 | 2
COc1ccc2c(c1)oc(=O)c1cc(OC)ccc12 | 65* | 80* | -212 | -3 | 46 | 42 | 43 | 63* | 65* | 27
CC1CC(C)CN(CCCNC(=O)C2CCN(S(=O)(=O)N3CCCCC3)CC2)C1 (configuration not stated) | 19 | 101* | 10 | 4 | -4 | 7 | 8 | -7 | -2 | -2
O=C(Nc1ccc(N2CCCCC2)cc1)C(Cl)c1ccccc1 (configuration not stated) | 61* | 54* | 12 | 0 | 34 | 14 | 15 | 15 | 28 | 26
O=C(O)c1ccc(-c2noc(-c3ccccc3F)n2)cc1 | 99* | 99* | 7 | . | 96* | 100* | 101* | 104* | 100* | 95*
O=C(NNC(=S)Nc1cccc(C(F)(F)F)c1)c1ccc(Cl)cc1Cl | -22 | -10 | 0 | 5 | -10 | . | . | . | . | .
COc1ccccc1CN(C)C(=O)CN1CCN(C(=O)c2cccs2)CC1 | 3 | 7 | 11 | . | -6 | . | . | . | . | .
O=C(NC(=S)Nc1nc2ccccc2s1)c1cccs1 | 76* | 20 | 2 | -5 | 43 | 13 | 8 | 26 | 13 | 12
O=C(/C=C/Nc1cccc(O)c1)c1ccccc1 | 97* | 98* | -90 | -4 | 96* | 99* | 99* | 103* | 97* | 98*
C[C@@H]1CN([C@@H](C)CO)C(=O)CCCn2cc(nn2)CO[C@H]1CN(C)S(=O)(=O)c1ccccc1 | . | . | 3 | . | . | . | . | . | . | .
CCOC(=O)CNC(=O)CSc1ncnc2c1cnn2-c1ccc(C)cc1 | 52* | 13 | -30 | -3 | 39 | 13 | 15 | 14 | 46 | 8
O=C(Cn1ccc(NC(=O)OCc2ccccc2)nc1=O)NCc1ccccn1 | 6 | 4 | 11 | . | 6 | . | . | . | . | .
COc1ccc(CNC(=O)C(=O)c2cn(CC(=O)N3CCCC3)c3ccccc23)cc1 | -12 | 11 | -3 | 0 | -8 | . | . | . | . | .
Cc1c(C(=O)N2c3ccccc3CC2C)oc2ccccc12 (configuration not stated) | 80* | 62* | 15 | 0 | 68* | 78* | 77* | 90* | 51* | 50
O=C(Oc1ccc(Cl)cc1)c1ccc(COC(=O)c2cnccn2)cc1 | 18 | 9 | 15 | 6 | -3 | . | . | . | . | .
O=C(O)c1ccc(Cl)c2c1C1C=CCC1C(c1ccccn1)N2 (configuration not stated) | -9 | -12 | . | 2 | -10 | . | . | . | . | .
O=C1C=C(Nc2ccccc2)C(=O)c2ccccc21 | 90* | 82* | 25 | 3 | 80* | 26 | 29 | 47 | 47 | 14
O=C(CCl)Oc1ccc2occ(C(=O)c3cccs3)c2c1 | 63* | 38 | 14 | 3 | 27 | 32 | 30 | 66* | 40 | 30
O=C(/C=C/Nc1ccc(F)cc1)c1ccc(Br)cc1 | 1 | 79* | -166 | 3 | 37 | 4 | 8 | 12 | 36 | -3
CCCC1SCC(C)(C)NC1=O (configuration not stated) | . | . | 7 | . | . | . | . | . | . | .
CCO/C=C1/C(=O)N(c2ccccc2OC)C(=O)c2ccccc21 | 35 | 31 | -414 | 3 | 16 | . | . | . | . | .
SMILES | SENP6 inh | SENP7 inh | SENP8 block-1 | HSP90 inh | SENP8 block-2 | SENP8 confirm | SENP6 confirm | SENP7 conf | Casp3 SENP sel | SENP luc ctr
CSc1cccc(NC(=O)Nc2ccccc2C(N)=O)c1 | 77* | 78* | -173 | 1 | 64* | 6 | 64* | 87* | 63* | 25
Cc1cc(C(=O)Nc2ccc(Br)cn2)sc1C | 84* | 87* | -2 | . | 84* | 81* | 87* | 97* | 78* | 64*
COc1cc(/C=C2/C(=O)N(c3ccc(Br)cc3)N=C2C)cc([N+](=O)[O-])c1O | -8 | 18 | . | 2 | 5 | . | . | . | . | .
CN(C)c1ccc(/C=[N+](\[O-])C2SC(=S)N(C)C2(C)C)cc1 (configuration not stated) | 1 | -8 | 6 | -1 | -14 | . | . | . | . | .
O=C(/C=C/c1ccccc1)Nc1cccc(C(=O)N2CCCCC2)c1 | . | . | 5 | . | . | . | . | . | . | .
Cc1ccc(-c2cc(C(F)F)nc(N3CCOCC3)n2)cc1 | -13 | 3 | -228 | 1 | 4 | . | . | . | . | .
CCOC(=O)CNc1ccc2c(c1)OCO2 | 59* | -1 | 1 | 1 | 4 | 13 | 12 | 8 | 2 | -3
O=C(CSc1cn(CC(=O)N2CCOCC2)c2ccccc12)N1CCOCC1 | -2 | 7 | 10 | 5 | 1 | . | . | . | . | .
C(=N\Nc1ccccc1)/c1nc2ccccc2s1 | 36 | 75* | 6 | -1 | 58* | -18 | 12 | 82* | 28 | -4
CCCNC(=O)c1noc2c1CCc1ccccc1-2 | -1 | 4 | 6 | 7 | -11 | . | . | . | . | .
c1ccc(CSc2nc3ccccc3[nH]2)cc1 | -13 | 77* | 17 | 3 | 69* | 62* | 72* | 94* | 80* | 24
O=C1CCN(Cc2ccc(Cl)cc2)N1 | -21 | -7 | 16 | -1 | -14 | . | . | . | . | .
NC(=O)C1CCN(c2ccc3c(c2)S(=O)(=O)c2ccccc2C3=O)CC1 | -4 | 31 | -14 | . | -1 | . | . | . | . | .
COc1ccc2cc(C#N)c(NC(C)C)nc2c1 | -8 | -4 | i | 2 | -10 | . | . | . | . | .
CN1C(=O)/C(=C\c2ccc(OC(=O)c3ccco3)cc2)SC1=S | 74* | 72* | 13 | -4 | 41 | 27 | 25 | 4 | 43 | 35
